{
  "source": "PubChem BioAssay AID1008",
  "about": "(NMMLSC, 2008)",
  "note": "The campaign covered roughly 190,000 compounds. About 240 (0.13%) were called active. The sample as a whole holds a higher share of actives than the screen did. Unmarked numbers belong to inactive results. No stated cut-off is given here; in the data, active means inhibition above about 40%.",
  "data": [
    {"biological_target": "Bcl-2-related protein A1 (Homo sapiens) (UniProt Q16548)", "sequence (Q16548 whole entry, looked up)": "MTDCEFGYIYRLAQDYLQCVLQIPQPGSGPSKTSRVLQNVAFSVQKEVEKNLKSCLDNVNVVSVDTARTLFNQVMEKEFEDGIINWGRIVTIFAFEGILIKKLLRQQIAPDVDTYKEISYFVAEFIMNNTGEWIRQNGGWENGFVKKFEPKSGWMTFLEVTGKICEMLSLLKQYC", "assay": "inhibitors of Bim binding to Bfl-1, primary screen, biochemical, multiplexed, bead-based flow cytometry (AID 1008);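 further: 0% = wells without compound plus tracer and 100% = blocker peptide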", "details": "Bim-Bfl-1 binding inhibition, at 10 µM, stronger effect = higher value", "values": [
      {"compound": "COCCNC(=O)Nc1ccc2nc(-c3ccco3)c(-c3ccco3)nc2c1", "inhibition": "48% (active)"},
      {"compound": "O=C(O)c1cccc(S(=O)(=O)Nc2ccc(O)cc2Sc2nc3ccccc3s2)c1", "inhibition": "7%"},
      {"compound": "CC1CCN(S(=O)(=O)c2ccc(S(=O)(=O)NCc3cccnc3)cc2)CC1", "inhibition": "6%"},
      {"compound": "CC1CCN(C2=NC(=O)/C(=C/c3cn[nH]c3-c3ccccc3)S2)CC1", "inhibition": "-13%"},
      {"compound": "CN(CCN1CCOCC1)Cc1nc(-c2ccc3c(c2)OCO3)no1", "inhibition": "-5%"},
      {"compound": "Cc1cc(/C=N/NC(N)=O)c(C)n1C1CCCCC1", "inhibition": "16%"},
      {"compound": "CC(C)(C)NCCCOc1ccc(Cl)cc1C(C)(C)C", "inhibition": "-1%"},
      {"compound": "CCOC(=O)/C(C#N)=C/c1cn(CCC(=O)O)nc1-c1ccc(Br)cc1", "inhibition": "-9%"},
      {"compound": "Cc1ccc(/C=N/NC(=O)CNC(=O)COc2ccccc2)o1", "inhibition": "-12%"},
      {"compound": "Cc1cc(/C=C2/NC(=O)NC2=O)c(C)n1-c1cccnc1", "inhibition": "-4%"},
      {"compound": "C=CS(=O)c1sc(Cl)c(N2CCOCC2)c1[N+](=O)[O-]", "note": "(stereo not drawn)", "inhibition": "57% (active)"},
      {"compound": "Cc1c(C(=O)c2cccc([N+](=O)[O-])c2)c2ccccn2c1CCC#N", "inhibition": "-8%"},
      {"compound": "CCc1ccc(C(=O)OCC(=O)NCC(F)(F)F)cc1", "inhibition": "-3%"},
      {"compound": "Cc1cccc(Cn2cnc3c(N)c(C)c(C)cc32)c1", "inhibition": "-4%"},
      {"compound": "CC(=O)Nc1ccc(NC(=O)COc2ccc(S(=O)(=O)NC(C)c3ccccc3)cc2)cc1", "note": "(stereo not drawn)", "inhibition": "-5%"},
      {"compound": "Cn1nnnc1SCC(=O)NNC(=O)c1ccc(Br)cc1", "inhibition": "-10%"},
      {"compound": "COc1ccc(S(=O)(=O)N2CCCCCC2)cc1C(=O)OCC(=O)Nc1cc(C)on1", "inhibition": "-1%"},
      {"compound": "COc1cc2sc(C)nc2cc1C", "inhibition": "2%"},
      {"compound": "CC1CCCN(S(=O)(=O)c2ccc(N(C(=O)c3cnccn3)C(C(=O)NC3CCCCC3)c3cccs3)cc2)C1", "note": "(stereo not drawn)", "inhibition": "-2%"},
      {"compound": "Cc1ccc(/C=C/C(=O)Nc2ccc([N+](=O)[O-])c(NC(=O)/C=C/c3ccc(C)o3)c2)o1", "inhibition": "40% (active)"},
      {"compound": "CCC(C)(C)NC(=O)CN(C(=O)C(=O)Nc1ccc2c(c1)OCCO2)C(C)(C)CC", "inhibition": "3%"},
      {"compound": "CN1CCN(S(=O)(=O)c2cccc(C(=O)N3CCc4ccccc43)c2)CC1", "inhibition": "1%"},
      {"compound": "Clc1ccc(CSc2nnc(/C=C/c3ccccc3)o2)c(Cl)c1", "inhibition": "-12%"},
      {"compound": "COc1ccc(NC(=O)Nc2ccc3nsnc3c2)cc1", "inhibition": "-1%"},
      {"compound": "Cc1cc(Cl)ccc1NC(=S)N1CCC(C(N)=O)(N2CCCCC2)CC1", "inhibition": "0%"},
      {"compound": "Cc1ccnc(NC(=O)c2ccco2)n1", "inhibition": "-3%"},
      {"compound": "COC(=O)c1cc2c(ccn2C)n1C", "inhibition": "-5%"},
      {"compound": "c1ccc(-c2cc3c(NCC4COc5ccccc5O4)ncnc3s2)cc1", "note": "(stereo not drawn)", "inhibition": "-5%"},
      {"compound": "CCCOC(=O)c1c(NC(=O)c2cnn3c2NC(c2ccccc2)CC3C(F)(F)F)sc2c1CCCC2", "note": "(stereo not drawn)", "inhibition": "-18%"},
      {"compound": "Cc1cccc(C)c1N1CCN(S(=O)(=O)N2CCCCC2)CC1", "inhibition": "-3%"},
      {"compound": "Cc1nonc1C1CCCN1Cc1nc(-c2ccc(F)cc2F)oc1C", "note": "(stereo not drawn)", "inhibition": "-4%"},
      {"compound": "Cc1ccc(NC(=O)Cn2c(=O)n(CCC(=O)NC3CCN(Cc4ccccc4)CC3)c(=O)c3ccccc32)cc1", "inhibition": "-9%"},
      {"compound": "CCn1c(=S)[nH]c2sc3c(c2c1=O)CCCCC3", "inhibition": "3%"},
      {"compound": "O=C1C=CC(=O)N1c1ccc(N2CCCCC2)cc1", "inhibition": "11%"},
      {"compound": "Cc1c(NC(=O)/C=C/C(=O)O)cccc1[N+](=O)[O-]", "inhibition": "-15%"},
      {"compound": "O=[N+]([O-])c1cccc(-c2nnc3c4ccccc4c4ccccc4n23)c1", "inhibition": "-7%"},
      {"compound": "C/C(=N\\NC(=O)COc1c(C)cccc1C)c1cccs1", "inhibition": "-7%"},
      {"compound": "C=CCn1c2ccccc2c2nnc(SCc3[nH]c(=O)[nH]c3C(=O)CCCCC(=O)OCC)nc21", "inhibition": "16%"},
      {"compound": "COc1ccc(CN2CCNC(=O)C2CC(=O)N(C)Cc2ccccn2)cc1OC", "note": "(stereo not drawn)", "inhibition": "-2%"},
      {"compound": "Cc1nn(-c2ccccc2)c(NC(=O)c2cccs2)c(-c2ccc(Cl)cc2)c1=O", "inhibition": "-7%"},
      {"compound": "CCn1c(C(C)NC(=O)c2ccc(C)cc2)n[nH]c1=S", "note": "(stereo not drawn)", "inhibition": "1%"},
      {"compound": "CC1CCCCC1NC(=O)CO/N=C/c1ccc(OC(F)F)cc1", "note": "(stereo not drawn)", "inhibition": "-7%"},
      {"compound": "Nc1nc(CC(=O)CSc2ccc(Cl)cc2)nc(Nc2ccc(F)cc2)n1", "inhibition": "-12%"},
      {"compound": "O=C(O)c1cccc(N2C(=O)Nc3ccccc3N2O)c1", "inhibition": "0%"},
      {"compound": "C/C(=C\\c1ccco1)C1Nc2cccc3cccc(c23)N1", "inhibition": "45% (active)"},
      {"compound": "Cc1[nH]c2ccccc2c1SCC(=O)Nc1nccs1", "inhibition": "-5%"},
      {"compound": "C/C(=N/NS(=O)(=O)c1ccccc1)c1ccc(NC(=O)C(F)(F)F)cc1", "inhibition": "-2%"},
      {"compound": "O=C(O)CSc1nccc2ccccc12", "inhibition": "5%"},
      {"compound": "COc1ccc(OC)c2[nH]c(=O)c(CCNC(=O)C(=O)c3c[nH]c4ccccc34)cc12", "inhibition": "-9%"},
      {"compound": "Cc1n[nH]c(=O)n1-c1ccc(C(C)C)cc1", "inhibition": "-5%"},
      {"compound": "COc1ccc(CNC(=O)COC(=O)/C=C/c2ccc(S(=O)(=O)N3CCOCC3)cc2)cc1", "inhibition": "-3%"},
      {"compound": "Cc1cc(C(=O)NNC(=O)c2cccc(S(=O)(=O)N3CCOCC3)c2)c2ccccc2n1", "inhibition": "-6%"},
      {"compound": "CCC(O)C1CCN(Cc2cn(-c3ccc(OC)cc3)nc2-c2cccc(F)c2)CC1", "note": "(stereo not drawn)", "inhibition": "-8%"},
      {"compound": "Cc1ccc(NC(=S)N(CCN2CCCCC2)Cc2ccco2)cc1C", "inhibition": "-3%"},
      {"compound": "Cc1ccc(-c2csc(NC(=O)Cn3[nH]c(=O)c4ccccc4c3=O)n2)cc1", "inhibition": "-4%"},
      {"compound": "COc1ccc(S(=O)(=O)Nc2ccc(O)c(Sc3nc4ccccc4s3)c2)cc1", "inhibition": "9%"},
      {"compound": "C=CCOC(=O)C1=C(C)N=C2SCCC(=O)N2C1/C=C/c1ccccc1OC", "note": "(stereo not drawn)", "inhibition": "-9%"},
      {"compound": "Cc1oc2c(c1C(=O)N1CCOCC1)C(=O)c1ccccc1C2=O", "inhibition": "-1%"},
      {"compound": "Cn1c(=O)c([N+](=O)[O-])c(Oc2ccccc2)c2ccccc21", "inhibition": "0%"},
      {"compound": "C=CCc1ccccc1OCC(=O)N/N=C/c1ccccc1OCC", "inhibition": "-1%"},
      {"compound": "Cc1ccc(NC(=O)c2ccn(C(=O)Nc3ccccc3)n2)c(C)c1", "inhibition": "-2%"},
      {"compound": "O=C(Cn1nc(CNc2ccc(Cl)cc2)[n+]2c1CCCCC2)c1ccc(Cl)cc1", "inhibition": "-16%"},
      {"compound": "O=c1[nH]n2c(=O)c3c([nH]c2c1N=Nc1ccccc1)CCC3", "inhibition": "0%"},
      {"compound": "CCOC(=O)CNC(=O)/C(=C\\c1ccc(F)cc1)NC(=O)c1ccccc1", "inhibition": "-7%"},
      {"compound": "CNC(=S)N1CCC(NC(=O)C(Cc2ccc(F)cc2)NC(C)=O)CC1", "note": "(stereo not drawn)", "inhibition": "-2%"},
      {"compound": "O=C(C1CCCO1)N1CCN(C(=S)NC2CC2)CC1", "note": "(stereo not drawn)", "inhibition": "-4%"},
      {"compound": "CC1(c2ccccc2)CC(C)(C)N(C(=O)c2cc([N+](=O)[O-])cc([N+](=O)[O-])c2)c2ccccc21", "note": "(stereo not drawn)", "inhibition": "-1%"},
      {"compound": "CCO[C@H]1OC(C(=O)N2CCOCC2)=C[C@@H](c2ccc3c(c2)OCO3)[C@@H]1CCCO", "inhibition": "-4%"},
      {"compound": "O=C(COC(=O)/C(=C/c1cccs1)c1cccs1)NCc1ccccc1Cl", "inhibition": "0%"},
      {"compound": "C=CCOCCN(C)C1=NS(=O)(=O)c2ccccc21", "inhibition": "-4%"},
      {"compound": "CC(=O)Nc1ccc(NC(=S)NC(=O)/C=C/c2ccccc2)cc1", "inhibition": "-3%"},
      {"compound": "COc1cc(C(=O)NNC(=O)c2ccc(S(=O)(=O)N3CCCCC3)cc2)cc(OC)c1OC", "inhibition": "7%"},
      {"compound": "CC(C)Cn1c(N)c(C(=O)COC(=O)CN2C(=O)C3CC=CCC3C2=O)c(=O)n(C)c1=O", "note": "(stereo not drawn)", "inhibition": "-8%"},
      {"compound": "O=C(NCc1ccccn1)c1cc(-c2ccccc2Cl)on1", "inhibition": "0%"},
      {"compound": "CCN(CC)S(=O)(=O)c1ccc(Cl)c(C(=O)NC(C)C(c2cccs2)N2CCCC2)c1", "note": "(stereo not drawn)", "inhibition": "-5%"},
      {"compound": "Cc1cc(Cl)c(S(=O)(=O)NCC2CCCO2)cc1OCC(N)=O", "note": "(stereo not drawn)", "inhibition": "48% (active)"},
      {"compound": "CCOc1ccccc1/C=N/NC(=O)CNC(=O)COc1ccccc1", "inhibition": "54% (active)"},
      {"compound": "COc1cc(/C=N/NC(=S)Nc2cccnc2)cc(OC)c1O", "inhibition": "7%"},
      {"compound": "CSCc1cc(N(C)C)nc(SCc2ccc(Cl)cc2Cl)n1", "inhibition": "52% (active)"},
      {"compound": "O=C(NCc1ccccn1)c1ccc2nc(-c3ccco3)c(-c3ccco3)nc2c1", "inhibition": "43% (active)"},
      {"compound": "CC(C)CN(C(=O)CN1CCN(S(=O)(=O)c2ccccc2)CC1)c1c(N)n(CC(C)C)c(=O)[nH]c1=O", "inhibition": "-2%"},
      {"compound": "CC(/C=N/NC(=O)c1cc(-c2ccc3ccccc3c2)n[nH]1)=C\\c1ccco1", "inhibition": "8%"},
      {"compound": "Cc1cccc(CSc2nc3c(c(=O)n2C)SCC3)c1", "inhibition": "-2%"},
      {"compound": "Cc1cc(OC(=O)c2ccccc2)c([N+](=O)[O-])c(=O)[nH]1", "inhibition": "-5%"},
      {"compound": "CSCCC(NC(=O)c1cc([N+](=O)[O-])cc([N+](=O)[O-])c1)c1nc2ccccc2[nH]1", "note": "(stereo not drawn)", "inhibition": "-16%"},
      {"compound": "O=C(CCN1C(=O)c2ccccc2C1=O)C1=NN[C@@H]2C(=O)N(c3ccc(F)cc3)C(=O)[C@H]12", "inhibition": "-9%"},
      {"compound": "CN(C(=O)COc1ncnc2c1cnn2-c1ccccc1)C1CCCCC1", "inhibition": "-7%"},
      {"compound": "CC(C(=O)NC1CCCC1)N(c1ccc(Oc2ccccc2)cc1)S(C)(=O)=O", "note": "(stereo not drawn)", "inhibition": "-2%"},
      {"compound": "CCOC(=O)c1sc(-c2cccc([N+](=O)[O-])c2)cc1N", "inhibition": "-1%"},
      {"compound": "COc1ccc(CNc2c(CO)cnc3c2cnn3C)cc1", "inhibition": "-3%"},
      {"compound": "COC(=O)Cn1cc(/C=C/[N+](=O)[O-])c2ccccc21", "inhibition": "4%"},
      {"compound": "Cc1ccc(O)c(-c2cc(C(=O)Nc3c(C)n(C)n(-c4ccccc4)c3=O)[nH]n2)c1", "inhibition": "-2%"},
      {"compound": "O=C(CSc1ncnc2scc(-c3ccccc3)c12)NCc1ccc2c(c1)OCO2", "inhibition": "0%"},
      {"compound": "Cc1cc(CNCc2c(C(=O)N(C)Cc3ccccc3)nc3ccccn23)nn1C", "inhibition": "-6%"},
      {"compound": "N#C/C(=C(\\O)C(F)(F)F)c1nnc2n1CCCCC2", "inhibition": "-5%"},
      {"compound": "O=C(Nc1cccnc1)c1ccc(Cl)cc1[N+](=O)[O-]", "inhibition": "-1%"},
      {"compound": "N=c1c2c3c(sc2ncn1N)CCCC3", "inhibition": "-7%"},
      {"compound": "Cc1ccc(/C=N/NC(=O)Cn2ccc(C(F)(F)F)n2)o1", "inhibition": "-3%"}
    ]}
  ]
}
